# FLuc modulator: qHTS profiling assay for firefly luciferase inhibitor/activator using purifed enzyme and Km concentrations of substrates (counterscreen for miR-21 project) | Potency, µM (top dose mostly 57.5 µM), actives largely listed as inhibitors | purified FLuc, Km substrates, luminescence inhibition | 6.9% of 360,000 active | Luciferin 4-monooxygenase (Photinus pyralis), P08659; note: nearly all actives have a fitted effect of over 55% in size
# Target sequence (P08659 whole entry, looked up): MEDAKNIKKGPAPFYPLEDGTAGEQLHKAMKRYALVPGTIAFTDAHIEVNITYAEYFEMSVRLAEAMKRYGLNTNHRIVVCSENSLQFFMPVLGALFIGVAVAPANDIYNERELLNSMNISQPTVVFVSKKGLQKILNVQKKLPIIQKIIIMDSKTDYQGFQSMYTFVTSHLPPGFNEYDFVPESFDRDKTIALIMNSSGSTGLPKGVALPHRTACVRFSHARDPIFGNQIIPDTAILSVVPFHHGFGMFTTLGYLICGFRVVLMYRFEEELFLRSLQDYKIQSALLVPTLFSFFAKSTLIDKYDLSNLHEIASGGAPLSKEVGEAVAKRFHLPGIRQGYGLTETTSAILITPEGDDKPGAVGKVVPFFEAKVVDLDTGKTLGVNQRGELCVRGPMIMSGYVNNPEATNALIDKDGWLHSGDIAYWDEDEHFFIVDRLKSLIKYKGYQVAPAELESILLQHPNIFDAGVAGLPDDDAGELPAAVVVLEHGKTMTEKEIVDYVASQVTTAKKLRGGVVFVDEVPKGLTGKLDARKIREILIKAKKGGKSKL
#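 Purified P. pyralis luciferase, 10 nM final, with Km-level 10 uM D-luciferin and 10 uM ATP in 50 mM Tris acetate pH 7.5, 10 mM Mg acetate, 0.01% Tween-20, 0.05% BSA; 6-point qHTS titration about 60 µM downward; luminescence read.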
# SMN2 splice enh: qHTS Assay for Enhancers of SMN2 Splice Variant Expression | AID 1458, 2008 | HEK293 SMN2-luciferase splicing reporter, luminescence, 30-36 h | Potency, µM (series often up to 46.1 µM), usual class: activators | 2.8% of 210,000 active; note: nearly all actives have a fitted effect of over 55% in size
#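 HEK293 cells carry an SMN2 […]–luciferase reporter in which exon 7 inclusion puts luciferase in frame. Cells were plated 10-12 h before compound addition, then incubated 30-36 h at 37C. ONE-Glo luminescence was read; sodium butyrate at 4.5 mM final served as control.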
# KinaseGlo FLuc: Counterscreen for Luciferase (Kinase-Glo TM) Inhibition; Luciferin 4-monooxygenase (Photuris pensylvanica), Q27757; Kinase-Glo luciferase, ATP luminescence, 8 min; Potency, µM (top dose mostly 38.3 µM), most hits filed as inhibitors; 0.28% of 200,000 active; AID 1379, 2008; note: nearly all actives have a fitted effect of over 60% in size
#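 Luminescence was the read-out, taken after 8-minute incubation at ambient temperature. Luciferase turned over luciferin with 10 uM ATP in imidazole pH 7.2 buffer containing KCl, MgCl2, Tween 20 and BSA.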
# NPC1 prom act: qHTS Assay for NPC1 Promoter Activators | 2.4% of 320,000 active | Potency, µM (series often up to 9.22 µM), usual class: activators | Huh7 NPC1 promoter luciferase reporter, 24 h | AID 485313, 2010; note: nearly all actives have a fitted effect of over 60% in size
#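 Compounds in DMSO were transferred onto Huh7 NPC1-luciferase reporter cells pre-incubated 2 h; after 24 h at 37 °C, Amplite reagent was dispensed and luminescence recorded 10 min later.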
# Rab9 promoter act: qHTS Assay for Rab9 Promoter Activators | Huh7 Rab9 promoter-luciferase reporter, luminescence, 24 h | Potency, µM (top dose mostly 9.22 µM), usual class: activators | 2.8% of 320,000 active; note: nearly all actives have a fitted effect of over 60% in size
#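 Cell-based reporter: Huh7 stable for Rab9 promoter-driven luciferase, plated in reduced-serum medium with 10% FBS at 1500 cells/well, compound-treated 24 h at 37 °C, luminescence read after 10 min reagent.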
# ELG1 genotoxic: qHTS screen for small molecules that induce genotoxicity in human embryonic kidney (HEK293T) cells expressing luciferase-tagged ELG1; HEK293T ELG1-luciferase reporter, luminescence, 16 h; Potency, µM (series often up to 46 µM), usual class: activators; 1.3% of 330,000 active; AID 504466, 2011; note: nearly all actives have a fitted effect of over 60% in size
#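 Reporter readout depends on ELG1 protein level, which increases with genetic stress. After 16 hr compound exposure at 37 °C, luciferase activity was quantified using ONE-Glo.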
# Hits are given with their value; 0 = inactive; ? = inconclusive; - = no result given; [ ] = another dose, or the depositor's remark. A selection: hits, their analogues and other compounds. The true share with any hit is near 7.4%. Calls come from the whole dose curve; as a rule, active = well fitted curve in the direction sought with a large enough effect; inconclusive = small, poorly fitted or top-dose-only effect, or another doubt; inactive = no such curve, though single readings can be large; an effect the other way counts as inactive or inconclusive.
SMILES,FLuc modulator,SMN2 splice enh,KinaseGlo FLuc,NPC1 prom act,Rab9 promoter act,ELG1 genotoxic
COc1ccc(OCC(=O)N/N=C(\C)c2ccc(-n3ccnc3)cc2)cc1,6µM,0,0,0,0,0
COCCCNC1=C(Cl)C(=O)c2ccccc2C1=O,?,-,-,0,0,0
COc1ccc(CN(C)C(=O)c2ccncc2)c(OC)c1,0,-,-,0,0,0
COc1ccc(NC(=O)Cn2c(=O)n(CCCC(=O)NCCc3ccc(C)cc3)c(=O)c3ccccc32)cc1Cl,0,0,-,-,-,-
O=C1C(C=NCCN2CCOCC2)=C(O)c2ccccc21,6µM,?,0,0,0,?
CC1CCCN(Cc2c(O)ccc3c(=O)c(-c4nc5ccccc5s4)c(N)oc23)C1 (stereo not drawn),6.7µM,0,0,0,0,0
O=C(Nc1ccc(CN2CCOCC2)cc1)c1ccco1,21µM,-,-,2µM,1.4µM,?
CC(=O)c1cnc2nc(SCc3ccccc3)nn2c1C,-,-,-,4.47µM,3.55µM,?
Cc1ccc(Nc2ccc(-n3ccnc3)nn2)cc1C,16.9µM,0,0,0,0,0
Cc1ccc2nc(-c3c[nH]c4ccccc34)c(Nc3ccc(F)cc3)n2c1,0,14µM,-,-,-,-
O=c1c2cccc(Cl)c2nc2n1Cc1ccccc1-2,12µM,-,-,?,2.8µM,?
Cc1c(NC(=O)c2cc3ccccc3o2)cccc1-c1nc2ccccc2o1,?,0,-,-,-,-
Cc1ncoc1C(=O)Nc1ccc2c(c1)OCCO2,12µM,15.8µM,?,3.16µM,2.51µM,?
CC(=O)c1c(C)[nH]c(C(=O)COC(=O)CCSc2ccccc2)c1C,0,0,0,0,0,0
Cc1nn(C)c(C)c1NC(=O)CC12CC3CC(CC(C3)C1)C2,0,0,0,0,0,0
CCOC(=O)c1cnn(-c2ccccc2)c1NC(=O)c1cccs1,0,0,0,0,0,0
CC(C)(C)n1ncc2c(=O)n(CC(=O)OCc3ccccc3)cnc21,0.0849µM,0,?,?,1.41µM,?
Cc1c(C(=O)Nc2cccc(C(F)(F)F)c2)oc2ccc3c(c12)C(=O)CC(C)(C)O3,3.4µM,-,-,-,-,-
COc1cc(OC)cc(-c2cc(NC(C)=O)n[nH]2)c1,?,0,0,0,0,0
Cc1ccc(NC(=O)CSc2c3c(nc4ccccc24)CCCC3)cc1F,0,0,-,-,-,-
CCCCOC(=O)c1cc2c(cn1)[nH]c1ccccc12,-,18µM,0,-,-,-
Cc1ccc2nc3sc(C(=O)NCc4ccco4)c(N)c3cc2c1,0.85µM,4.5µM,0,?,2µM,9.2µM
COc1ccc(-c2nc(CSCC(=O)N3CCN(c4ccccc4)CC3)c(C)o2)cc1,0,0,-,-,-,-
COc1ccc2c(c1OC)C(=O)N(c1cccc(C(F)(F)F)c1)C2,5.36µM,12.6µM,0,?,4.47µM,?
CC(C)(C)c1ccc(C(=O)Nc2ccc(Oc3cccnc3)nc2)cc1,8.5µM,-,-,0,0,0
SMILES,FLuc modulator,SMN2 splice enh,KinaseGlo FLuc,NPC1 prom act,Rab9 promoter act,ELG1 genotoxic
CC1CCC(O)([C@](C)(C(=O)O)c2ccccc2)CC1 (stereo partly drawn),-,0[9.22 µM],0[7.66 µM],-,-,-
CCCCOc1cccc(/C=N/NC(=O)c2csc(C)c2C)c1,7.57µM,0,0,0,0,0
Cc1nc(CN(C)C(=O)c2cc(COc3c(F)cccc3F)on2)cs1,0,-,0,0,0,0
CC(=O)Nc1ccc2nc(NC(=O)c3ccco3)sc2c1,11µM,-,-,1.4µM,2µM,?
CN(C)c1ccc(/C=N/NC(=O)c2ccnn2C)cc1,5.36µM,-,1.78µM,2.51µM,0.501µM,?
COc1ccccc1C(=O)NNC(=S)NC(=O)c1sc2ccccc2c1Cl,0,0[1.84 µM],0,0,0,0
CCOC(=O)c1sc(NC(=O)c2ccccc2OCC)nc1C,0,0,0,?,?,0
CCOc1ccc(S(=O)(=O)NCCc2cn3ccccc3n2)cc1,0,-,-,0,0,0
CC(C)C1COc2cc3oc(=O)ccc3cc2O1 (stereo not drawn),-,0,0,-,-,-
C=CCc1c(C)nc(-c2ccccc2)nc1N/N=C/c1ccccc1,9.5µM,0,0,0,0,0
CCOc1ccc(NC(=O)N2CCC(c3ccc(C)cc3)C2)cc1 (stereo not drawn),0,0,0,0,0,0
CC1=NN(CCC#N)C(=O)/C1=C/c1ccc(N(C)C)cc1,19µM,0,0,0,0,0
CCCSc1ncc(Cl)c(C(=O)Nc2sc(C(C)=O)c(C)c2C(=O)OCC)n1,0,0,-,-,-,-
Nc1nnc(SCC(=O)Nc2cccc(S(=O)(=O)N3CCOCC3)c2)s1,0,-,-,0,0,0
COc1ccc2c(c1OC)C(=O)N(c1nccs1)C2,15.1µM,12.6µM,0,?,?,18.4µM
CCOC(=O)C(/C=C(\C#N)C(=O)OCC)=C(/N)N1CCN(c2ccccc2)CC1,0,0,0,0,0,0
O=C(O)CSc1nnc(-c2ccc(O)cc2)o1,?,0,-,-,-,-
Nc1ccc(C(=O)N2N=C(c3ccc(F)cc3)CC2(O)C(F)(F)F)cc1 (stereo not drawn),?,-,-,0,0,0
Cc1ccc2c(c1)COc1c3ccc(C(=O)NCC4CC4)cc3nn1-2,5.4µM,-,-,1.3µM,?,0
CSc1nc(-c2ccc(Cl)cc2)nn1C(=O)c1ccccc1,11µM,-,-,0,?,0
CCC(C)(C)NC(=O)/C=C/c1cnc2ccccc2n1,11µM,?,0,0,?,?
CC(C)(C)n1cnc2cc(NCc3ccccc3Cl)ccc21,13.5µM,0,-,-,-,-
CC(=O)Cc1nsc(NC(=O)c2ccc(-c3cc(Cl)ccc3Cl)o2)n1,13µM,0,0,0,0,0
Cc1ccnc(NS(=O)(=O)c2ccc(-n3cccn3)cc2)c1,0,-,-,0,0,0
CSc1ccccc1-c1nnc(-c2ccccc2)o1,3.4µM,11µM,?,0,3.2µM,?

# Screening data from PubChem BioAssay.
